About 83,000 compounds went through this panel and 20% of them were active in at least one assay; those are over-represented in the sample as a whole.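 A percent growth of 40 corresponds to 60% growth inhibition; 0 means no net growth; -100 means all cells died. Active threshold: below 10.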 Unmarked numbers belong to inactive results. Calls of active or inactive are those of the source.

The values that follow come from PubChem BioAssay (NCI).

The test system of the test is COLO 205 colon. The test can be described thus: NCI-60 one-dose screen, 48 h (100 = growth as untreated, 0 = no growth, -100 = all killed). The conditions noted are these: 10 µM unless noted.
Consider `COc1ccc(-c2cc(NC(=O)Nc3ccc4ncsc4c3)no2)cc1`, for which the growth is 125%.

As for `O=[N+]([O-])c1ccccc1/C=N\NC(=S)N/N=C/c1ccccc1[N+](=O)[O-]`, the growth was 94.6%.

For the compound `O=C1c2cc3c(cc2-c2c1c1ccc(F)cc1c(=O)n2C[C@H](O)[C@H](O)[C@H](O)CO)OCO3`, the growth is -30.9% (active).

For the compound `Cc1ccc2c(C(C[N+](=O)[O-])c3ccccc3F)c(-c3ccccc3)[nH]c2c1` (stereo not drawn), the growth is 32.3%.

In the case of `COc1ccc(CCNc2nc(SC)nc(-c3cccc([N+](=O)[O-])c3)c2C#N)cc1OC`, the growth was 113%.

Turning to `O=C(CCN1C(=O)/C(=C/c2ccc(Cl)cc2)SC1=S)NCCCN1CCOCC1`, the growth is 108%.

With `Cc1nn(-c2cc(=O)[nH]c3ccc(Cl)cc23)c(N)c1C#N`, the growth was 119%.

With `COC[C@H](C)n1c(C2CCOCC2)nc2cnc3cc(-c4c(C)noc4C)c(OC)cc3c21`, the growth is 28.9%.

In the case of `COc1cc(C(=O)Oc2ccccc2OC(=O)c2cc(OC)c(OC)c(OC)c2)cc(OC)c1OC`, the growth is 103%.

Take `COc1ccc(/C=C\c2cc(OC)c(OC)c(OC)c2)cc1OCC(=O)Nc1ccc2nc(C)sc2c1`: the growth is 75%.

Turning to `COc1cc2c(cc1O)CC[C@@H]1[C@@H]2CC[C@]2(C)[C@@H](OCCCN(C)C)CC[C@@H]12`, the growth is -71% (active).

In the case of `CC(=O)Oc1ccc(Cl)cc1CN(C(C)=O)C1CCCCC1`, the growth is 104%.

For the compound `O=C(/C=C/c1cccc([N+](=O)[O-])c1)c1ccc(O)c(CN2CCN(c3cc4c(cc3F)c(=O)c(C(=O)O)cn4C3CC3)CC2)c1`, the growth was 60.1%.

As to `O=C1c2cc3c(cc2-c2c1c1ccc(Cl)cc1c(=O)n2CCCN1CCOCC1)OCO3`, the growth was 54.8%.

Consider `COc1ccc(-n2nc(C)c3c(Oc4ccc(NC(=O)Nc5c(Cl)cccc5Cl)cc4)ncnc32)cc1`, for which the growth was 99%.

`CCOc1cc2c(cc1OCC)C(c1cc(OC)c(O)cc1Cl)NCC2` (stereo not drawn): the growth is -37.4% (active).

In the case of `COC(=O)c1ccc(NC(=O)c2ccc(-c3cccc([N+](=O)[O-])c3)o2)cc1`, the growth is 108%.

As for `COc1ccc(-c2cc(-c3ccc(Nc4ccnc5cc(Cl)ccc45)cc3)nc(N3CCOCC3)n2)cc1`, the growth was 44.7%.

In the case of `O=C(COc1cccc(/C=C2\CSc3ccccc3C2=O)c1)Nc1nccs1`, the growth is 113%.

Turning to `N#C/C(=C\c1ccc(-c2ccc(Cl)c(Cl)c2)o1)c1nc(-c2ccco2)cs1`, the growth was 106%.

As to `CN(C)c1ccc(N=Nc2ccc(Br)cn2)c(O)c1`, the growth is 7.48% (active).

Regarding `C#CCOc1ccc2ncnc(Nc3cccc(CNC(=O)CCl)c3)c2c1`, the growth is 68.2% [8.25 µM].

As to `Cn1cc(-c2nonc2-c2c[nH]c3ccccc23)c2cccnc21`, the growth is 37.6%.

`O=CNc1ccc2c(c1)Cc1cccc(NC=O)c1-2`: the growth was 99.9%.

Take `Cn1c(O)c(N=NC(=O)c2cc(-c3ccccc3)on2)c2ccccc21`: the growth is 130%.

For `CC1=C/C(=C(\c2ccc(N(C)C)cc2)c2ccc([N+](C)(C)C)cc2)C=CC1=[N+](C)C`, the growth was 66%.

In the case of `COc1cc2c(cc1-c1c(C)noc1C)ncc1nc(C3CCCC3)n([C@H](C)COC(F)F)c12`, the growth is 23.9%.

`Clc1ccc2c(NCCNc3nc(N4CCCCC4)nc4ccccc34)ccnc2c1`: the growth is -84.6% (active).

`COc1ccc2[nH]cc(-c3noc(C(=O)c4cn(C)c5ccc(F)cc45)n3)c2c1`: the growth was 96%.

For the compound `O=c1cc(CSc2nnc(-c3ccc(F)cc3)o2)c2ccc3ccccc3c2o1`, the growth was 117%.

With `O=C1Nc2ccc(Br)cc2C12Oc1ccccc1C1CC(c3ccc(F)cc3)=NN12` (stereo not drawn), the growth is 109%.

Take `FC(F)(F)c1ccc(-c2cn3nc(-c4c[nH]c5ccc(Br)cc45)sc3n2)cc1`: the growth is 91.8%.

Take `COc1cc(/C=C/c2cc(/C=C/c3ccc(O)c(OC)c3)n(-c3c(Cl)cccc3Cl)c(=O)n2)ccc1O`: the growth was 71.8%.

`C=CCSSc1ncnc2c1ncn2C1OC(CO)C(O)C1O` (stereo not drawn): the growth was 25.6%.

`O=Nc1c(O)c(Cl)cc2ccccc12`: the growth was 70.9%.

Consider `Cc1cc2nc3[nH]c4ccccc4c3nc2cc1C`, for which the growth is 88%.

In the case of `COc1cc(-c2nn(C)nc2-c2cc3ccccc3s2)cc(OC)c1OC`, the growth was -14.5% (active).

`CC(=O)OCCC/C(=C/c1cc2ccccc2c2ccccc12)[N+](=O)[O-]`: the growth was -85.9% (active).
